Source: ChEMBL document CHEMBL1201862, “PubChem BioAssay data set” (2004)
Screen size: about 400,000 compounds; about 2,100 (0.53%) were called active. About 14% were inconclusive and are not listed. How the calls were made is not given here. For the sample, actives were picked, then their nearest neighbours and some compounds at random.

What follows are compounds tested against Ataxin-2 (Homo sapiens) (UniProt Q99700) (assay: qHTS for Inhibitors of ATXN expression.).
Assay type: functional

Ataxin-2 (Homo sapiens), sequence (Q99700 whole entry): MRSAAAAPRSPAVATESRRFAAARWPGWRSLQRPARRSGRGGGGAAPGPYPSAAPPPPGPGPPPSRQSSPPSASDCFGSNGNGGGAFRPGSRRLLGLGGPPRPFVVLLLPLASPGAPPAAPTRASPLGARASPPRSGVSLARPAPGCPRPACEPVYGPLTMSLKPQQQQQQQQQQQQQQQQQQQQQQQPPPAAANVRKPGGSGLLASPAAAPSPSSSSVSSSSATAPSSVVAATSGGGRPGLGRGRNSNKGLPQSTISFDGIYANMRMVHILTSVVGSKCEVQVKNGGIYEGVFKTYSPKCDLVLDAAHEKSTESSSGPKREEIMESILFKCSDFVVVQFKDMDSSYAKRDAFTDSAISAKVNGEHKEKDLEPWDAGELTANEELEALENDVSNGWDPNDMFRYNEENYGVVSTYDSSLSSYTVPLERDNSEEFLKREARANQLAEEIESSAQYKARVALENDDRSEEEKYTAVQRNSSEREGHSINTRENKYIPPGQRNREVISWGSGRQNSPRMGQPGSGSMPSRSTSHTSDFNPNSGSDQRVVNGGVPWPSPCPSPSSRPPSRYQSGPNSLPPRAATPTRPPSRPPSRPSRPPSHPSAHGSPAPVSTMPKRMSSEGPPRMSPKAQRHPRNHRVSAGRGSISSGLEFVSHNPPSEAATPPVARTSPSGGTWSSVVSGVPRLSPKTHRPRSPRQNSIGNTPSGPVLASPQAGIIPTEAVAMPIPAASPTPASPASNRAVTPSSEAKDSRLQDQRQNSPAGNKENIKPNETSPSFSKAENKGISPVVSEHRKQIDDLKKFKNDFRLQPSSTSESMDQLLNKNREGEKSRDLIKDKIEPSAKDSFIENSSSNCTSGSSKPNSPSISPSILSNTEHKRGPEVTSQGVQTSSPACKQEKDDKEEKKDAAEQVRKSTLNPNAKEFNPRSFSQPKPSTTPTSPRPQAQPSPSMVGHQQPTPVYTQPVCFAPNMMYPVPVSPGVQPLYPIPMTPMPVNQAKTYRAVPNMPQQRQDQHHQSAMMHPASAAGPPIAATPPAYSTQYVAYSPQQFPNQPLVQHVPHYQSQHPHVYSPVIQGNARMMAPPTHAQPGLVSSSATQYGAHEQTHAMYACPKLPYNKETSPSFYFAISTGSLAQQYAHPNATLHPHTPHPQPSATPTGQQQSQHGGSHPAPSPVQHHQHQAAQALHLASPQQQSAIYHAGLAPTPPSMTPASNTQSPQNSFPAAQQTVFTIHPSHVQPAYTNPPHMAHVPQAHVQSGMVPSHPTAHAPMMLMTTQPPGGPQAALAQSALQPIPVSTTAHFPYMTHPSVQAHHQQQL

Row | Structure (SMILES) | Potency
1 | Cc1[nH]c2ccccc2c1/C=N/Nc1ccc([N+](=O)[O-])cc1 | inactive
2 | CN1CCc2c(sc3c2C(=O)NC(c2ccc(-c4cccc(Cl)c4)o2)N3)C1 (stereo unspecified) | inactive
3 | Nc1c(C(=O)Nc2ccccc2F)sc2nc(-c3cccnc3)ccc12 | inactive
4 | OC(CNCCc1ccc(C(F)(F)F)cc1)COc1ccc2ccccc2c1 (stereo unspecified) | 25.1 µM (active)
5 | COc1ccc(-c2nc3ccc(C)cn3c2Cc2cccc(F)c2)cc1OC | 39.8 µM (active)
6 | Cc1ccc(Nc2nc(-c3sc(C)nc3C)cs2)cc1 | inactive
7 | COc1ccc(-n2cc(-c3ccccc3)c3c(NN4CCOCC4)ncnc32)cc1 | inactive
8 | Cc1ccc(C23OCCN2CCn2nc4ccccc4c23)cc1 (stereo unspecified) | inactive
9 | S=C(c1ccc(-c2ccc(Br)cc2)o1)N1CCCCC1 | inactive
10 | C=CCC[C@@H](Cc1ccc(F)cc1)C(=O)OC[C@@H](Cc1c[nH]c2ccccc12)NC(=O)[C@H](CC=C)CC(=O)N(CCO)Cc1ccccc1 | 22.4 µM (active)
11 | CCC(=O)OCCNc1cc(Sc2nccn2C)c2nonc2c1[N+](=O)[O-] | 35.5 µM (active)
12 | C=CCC(Nc1ccccc1)C12C=CC(O1)C(C(=O)OC)=C2C(=O)OC (stereo unspecified) | 39.8 µM (active)
13 | CN(C)c1ccc(N=Nc2ccc(S(=O)(=O)O)cc2)c2ccccc12 | 25.1 µM (active)
14 | Cn1c(Cl)cnc1C(O)(c1ccccc1)c1ccccc1 | inactive
15 | COc1ccc(Cl)cc1NC(=O)CN(c1cc(C)cc(C)c1)S(=O)(=O)c1c(C)n[nH]c1C | 35.5 µM (active)
16 | COc1cc(C(=O)NCCCNc2nc3cc(C)c(C)cc3cc2C#N)cc(OC)c1OC | inactive
17 | Cc1nc2ccc(NS(=O)(=O)c3c(F)cc(F)cc3Br)cc2s1 | inactive
18 | CC(C)NC(=O)Nc1ccc2c(c1)C(=O)N([C@H](C)CO)C[C@H](C)[C@@H](CN(C)Cc1ccc(C(F)(F)F)cc1)OCCCC[C@H](C)O2 | 20 µM (active)
19 | CC(=O)/C(=N\Nc1ccccc1)Oc1ccc(Br)cc1 | inactive
20 | CCCCc1c(-c2ccccc2OC)ncn1CCc1ccc(OC)cc1 | 39.8 µM (active)
21 | CCN(CC)C(=O)COC(=O)c1cc(-c2ccco2)nc2ccccc12 | inactive
22 | CCOc1ccc(C2C(C(=O)OC)=CN(CCOC)C=C2C(=O)OC)cc1 | inactive
23 | CCCN1C/C(=C/c2cccc([N+](=O)[O-])c2)C(=O)/C(=C/c2cccc([N+](=O)[O-])c2)C1 | 4.47 µM (active)
24 | Cc1cc2nc3c(=O)n(CCc4ccccc4)c(=O)[nH]c3nc2cc1N | inactive

Row | Structure (SMILES) | Potency
25 | O=C(O)c1ccc(/C=C/c2nc(O)c3c4c(sc3n2)CCC4)cc1 | inactive
26 | CN(C)c1ccc(-c2cc3ccccc3c(=O)o2)cc1 | inactive
27 | CCOc1ccc(S(=O)(=O)[N-]c2nc3ccccc3nc2-[n+]2ccc(NC(=O)c3cccs3)cc2)cc1 | inactive
28 | Cc1cc(NC(=O)CCN2CCC(C)CC2)ccc1Br | inactive
29 | CCN1CCN(c2cc(C)c3cc(NC(=O)CCC(=O)Nc4ccc(OC)cc4OC)ccc3n2)CC1 | inactive
30 | CCN(CC)c1ccc(/C=N/NC(=O)c2nnn(-c3nonc3N)c2-c2ccc(C)cc2)cc1 | inactive
31 | [O-][n+]1c(-c2ccccc2)c(O)nc2ccccc21 | inactive
32 | Cc1cccn2c(=O)c3cc(C(=O)NC4CCCC4)c(=N)n(C4CCCC4)c3nc12 | inactive
33 | C=C1C(=O)OC2C=C(CO)C3OC3C3OC3(C)CC(OC(=O)/C(=C/C)COC(C)=O)C12 (stereo unspecified) | 16.8 µM (active)
34 | NC(CCc1ccccc1)c1csc(NC(=O)Nc2cccc(C(F)(F)F)c2)n1 (stereo unspecified) | 39.8 µM (active)
35 | COc1ccccc1Nc1c2ccccc2nc2ccccc12 | inactive
36 | O=C(NCc1csc(-c2cccs2)n1)c1cccc(Cl)c1 | inactive
37 | Cc1ccc2nc3nc(NCC4CCCO4)c(C(=O)NC4CCCC4)cc3c(=O)n2c1 (stereo unspecified) | inactive
38 | Oc1ccc(Cl)cc1/C=N/c1ccc2c3c(cccc13)CC2 | inactive
39 | N#C/C(=C/c1cccn1-c1cccc(C(=O)O)c1)c1ccc(F)cc1 | inactive
40 | C/N=C1\C(=O)c2ccccc2C(O)=C1N(C(C)=O)c1ccc(Br)cc1 | 14.1 µM (active)
41 | CCOC(=O)N1CCN(S(=O)(=O)c2ccc3c4c(cccc24)C(=O)N3)CC1 | inactive
42 | OCCCc1nc2n(n1)C(c1ccccc1)C=C(c1ccc(F)cc1)N2 (stereo unspecified) | inactive
43 | COc1ccccc1N=C(NS(=O)(=O)c1ccc(C)cc1)c1ccccc1 | inactive
44 | COCCCNC(=O)/C(C#N)=C/c1c(N2CCN(C)CC2)nc2ccccn2c1=O | inactive
45 | COc1ccc(C(=O)N2CCOC2CNC(=O)C(=O)NCc2ccc3c(c2)OCO3)cc1 (stereo unspecified) | inactive
46 | Nc1cc2sc(-c3ccc(C(=O)O)cc3)nc2cc1Cl | inactive
47 | CCOC(=O)c1cc2c(=O)n3ccccc3nc2n(CCCOC)/c1=N\C(=O)C(C)Oc1ccccc1 (stereo unspecified) | inactive
48 | C=CCNC(=S)N/N=C(\C)c1ccccn1 | 2.51 µM (active)

Row | Structure (SMILES) | Potency
49 | C[C@H]1CN([C@@H](C)CO)C(=O)Cc2cc(NC(=O)C3CC3)ccc2O[C@H]1CN(C)Cc1ccc(Oc2ccccc2)cc1 | 25.1 µM (active)
50 | Cc1cc(S(=O)(=O)NC(C)C)ccc1OCC(=O)NCc1ccccc1 | inactive
51 | CC1C(=O)N2CCCc3cc(NC(=O)CC(C)(C)C)cc1c32 (stereo unspecified) | inactive
52 | CC(NC(=O)OC(C)(C)C)C(=O)NC(CCC(=O)OCc1ccccc1)C(N)=O (stereo unspecified) | inactive
53 | CC1CC(=O)Nc2ccccc2N1C(=O)COc1ccccc1C(N)=O (stereo unspecified) | inactive
54 | CC1=NN2C(=N)/C(=C\c3cc(C)n(-c4cccc(C)c4)c3C)C(=O)N=C2S1 | inactive
55 | O=C(CCl)Nc1ccc(S(=O)(=O)NC2=NCCCCC2)cc1 | 13.4 µM (active)
56 | CCOC(=O)c1cc(C(=O)OCC)c2ccccn2c1=O | inactive
57 | C(=Cc1cnc2ccccc2n1)c1ccc2c(c1)OCO2 | inactive
58 | Cc1ccc(/C=C/C(=O)c2ccc(N3CCOCC3)cc2)s1 | inactive
59 | N#Cc1sc2nc(-c3cccs3)cc(-c3ccccc3)c2c1N | inactive
60 | COCC1CCCN(Cc2cn(-c3ccccc3F)nc2-c2cc(C)sc2C)C1 (stereo unspecified) | inactive
61 | CC(=O)C1CCC2C3CC=C4CC(SC(=N)N)CCC4(C)C3CCC12C (stereo unspecified) | 37.7 µM (active)
62 | COc1ccc(Cc2c(-c3ccco3)nc3ccc(Br)cn23)c(C)c1 | 20 µM (active)
63 | Cc1cccc2c3c([nH]c12)CCNC3 | inactive
64 | CCOC(=O)c1cc2c(=O)n3ccccc3nc2n(CC2CCCO2)/c1=N\C(=O)c1ccccc1F (stereo unspecified) | inactive
65 | CC1Nc2ccccc2C(=O)N1NS(C)(=O)=O (stereo unspecified) | inactive
66 | Cc1ccc(C(C)NC(=O)C23CC4CC(CC(C4)C2)C3)cc1 (stereo unspecified) | inactive
67 | O=C(c1cc2cc(Cl)ccc2[nH]1)N1CCc2ccccc2C1 | inactive
68 | N#Cc1c(N)n(-c2ccccc2)c(=O)c2cc([N+](=O)[O-])ccc12 | inactive
69 | CCC(C)[C@@H](NC(=O)OC(C)(C)C)c1nnc(S(=O)(=O)Cc2cccc(C)c2)o1 (stereo partly specified) | 22.4 µM (active)
70 | COc1ccc(Cc2n[nH]c(=S)n(N)c2=O)cc1 | inactive
71 | COc1ccc(OC)c(C=Cc2ccc([N+](=O)[O-])cc2)c1 | inactive
72 | CC(C)c1cccc(C(C)C)c1N=C(S)Nc1cccc(Cl)c1 | inactive

Row | Structure (SMILES) | Potency
73 | CSc1ccc(/C=C/C(=O)OCC(=O)N2CCc3ccccc32)cc1 | inactive
74 | Cn1cnc([N+](=O)[O-])c1S(=O)(=O)c1cccc(Cl)c1 | 8.91 µM (active)
75 | CCc1nnc(NC(=O)c2sc3nc(C)cc(COC)c3c2N)s1 | inactive
76 | COCCn1c2nc(=O)n(-c3ccccc3)c(=O)c-2nc2ccccc21 | inactive
77 | CCC(=O)c1cc2c(C)cc(=O)oc2c(C)c1O | inactive
78 | CC1=[N+](C)c2c(ccc3cccnc23)C1(C)C | inactive
79 | CCCN(CC1CC1)C(=S)NC(=O)c1ccccc1C | inactive
80 | N=C(N)Nc1nc(-c2ccccc2)c2ccccc2n1 | 1.41 µM (active)
81 | Cn1c2nc(=O)[nH]c(=O)c-2cc2ccccc21 | inactive
82 | NC(=O)c1cc(N2C(=O)C=CC2=O)ccc1Cl | 35.5 µM (active)
83 | CCc1ccccc1NC(=O)CN(C)C(=O)Cn1ncc(Cl)c(Cl)c1=O | 35.5 µM (active)
84 | O=C(O)c1ccc(S(=O)(=O)N2CCN(c3ccccn3)CC2)cc1 | inactive
85 | COc1ccc(CCN2C(=O)COc3ccccc3C2C(=O)Nc2ccc3c(c2)OCCO3)cc1OC (stereo unspecified) | 25.1 µM (active)
86 | Nc1nc(Cl)cc(=O)n1Cc1ccc(Cl)cc1 | inactive
87 | Cc1ccc2[nH]c(-c3ccc(SCC(=O)Nc4nnc(C)s4)nc3)nc2c1 | 23.8 µM (active)
88 | C=C1C(=O)C2=CC1CCC(=O)C1(C)CCC(OC(C)=O)C(C)(C)C1CC2O (stereo unspecified) | 28.2 µM (active)
89 | CCN1C(=O)c2cccc3c(S(=O)(=O)NCC4CCCO4)ccc1c23 (stereo unspecified) | inactive
90 | COc1ccc(-n2nc3ccc(N)cc3n2)cc1 | inactive
91 | O=C1OCCN1C(=O)[C@H]1[C@H](c2ccc(F)cc2)C(c2cccc(Cl)c2)=NN1c1ccc(Br)cc1 | inactive
92 | CCOc1ccccc1NC(=O)c1ccc2c(O)c(S(=O)(=O)c3ccccc3)c(O)nc2c1 | inactive
93 | COc1cccc(/C=C/C(=O)Nc2cccc(C(C)=O)c2)c1OC | inactive
94 | CCCCCCSc1ccc(-c2nc3cnccn3c2NC2CCCCC2)cc1 | inactive
95 | COc1ccc(/C=C/C(=O)Oc2ccc(/C=N/NC(=O)c3ccccc3)cc2)cc1OC | 31.6 µM (active)
96 | COc1ccc(OC)c(Nc2cc(C(=O)NCc3ccccc3)c3ccccc3n2)c1 | inactive
